Measured values from article PMC7862700, “An all-to-all approach to the identification of sequence-specific readers for epigenetic DNA modifications on cytosine”.

Experiments:
Test in all cases: DAPPL (digital affinity profiling via proximity ligation, sequencing); 10 mM Tris-HCl pH 7.5, 50 mM NaCl, 1 mM DTT, 4% glycerol, room temperature, 30 min; GST-TFs on glutathione beads, 16-mer random dsDNA library, 0.1% formaldehyde crosslink after washing; high values mean tight binding
[1] = target: T1, FLI1 (Homo sapiens, UniProt Q01543 1-452); conditions: protein: recombinant; tags: N-terminal GST; dsDNA, one strand shown
T1 sequence: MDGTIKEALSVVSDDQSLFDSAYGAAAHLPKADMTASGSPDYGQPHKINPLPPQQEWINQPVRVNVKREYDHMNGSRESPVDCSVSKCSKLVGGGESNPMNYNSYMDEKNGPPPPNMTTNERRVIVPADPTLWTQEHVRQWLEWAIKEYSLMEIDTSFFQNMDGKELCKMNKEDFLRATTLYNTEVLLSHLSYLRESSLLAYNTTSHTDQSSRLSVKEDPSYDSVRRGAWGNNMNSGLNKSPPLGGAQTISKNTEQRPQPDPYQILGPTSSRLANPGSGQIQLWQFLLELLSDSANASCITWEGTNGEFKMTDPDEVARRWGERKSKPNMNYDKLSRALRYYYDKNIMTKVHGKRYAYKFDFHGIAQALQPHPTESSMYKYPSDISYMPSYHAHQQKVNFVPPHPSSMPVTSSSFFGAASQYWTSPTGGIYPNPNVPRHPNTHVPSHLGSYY
Summary of the method: (§1)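 After expression in yeast as GST fusions, human transcription factors were bound to glutathione beads, DNA-barcoded and mixed with a tag-only sample. The pools were incubated with 200 nmole of a 16-mer random double-stranded DNA library in Tris/NaCl/DTT/glycerol buffer (30 min, room temperature), washed and crosslinked with 0.1% formaldehyde. Proximity ligation with BsaI/T4 ligase ran for 1 h at 37 °C, before PCR amplification and sequencing on an Illumina NextSeq500. Binding signal is a hexamer's read frequency for a factor divided by its frequency for the tag-only sample.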

[2] = target: T2, ELK1 (Homo sapiens, UniProt P19419 1-428); conditions: protein: recombinant; tags: N-terminal GST; dsDNA, one strand shown
T2 sequence: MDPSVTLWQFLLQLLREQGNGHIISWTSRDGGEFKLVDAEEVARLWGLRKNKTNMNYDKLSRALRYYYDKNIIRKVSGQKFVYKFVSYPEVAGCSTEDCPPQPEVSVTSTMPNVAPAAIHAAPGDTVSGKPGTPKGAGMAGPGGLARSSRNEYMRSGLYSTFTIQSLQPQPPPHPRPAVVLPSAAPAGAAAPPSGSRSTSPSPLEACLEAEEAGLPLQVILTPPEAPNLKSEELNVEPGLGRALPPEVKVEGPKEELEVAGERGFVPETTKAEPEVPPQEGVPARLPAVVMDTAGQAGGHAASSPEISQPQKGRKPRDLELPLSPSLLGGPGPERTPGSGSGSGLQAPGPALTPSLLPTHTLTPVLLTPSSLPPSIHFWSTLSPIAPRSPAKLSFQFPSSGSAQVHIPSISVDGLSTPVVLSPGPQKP
Summary of the method: as §1

[3] = target: T3, GABPA (Homo sapiens, UniProt Q06546 1-454); conditions: protein: recombinant; tags: N-terminal GST; dsDNA, one strand shown
T3 sequence: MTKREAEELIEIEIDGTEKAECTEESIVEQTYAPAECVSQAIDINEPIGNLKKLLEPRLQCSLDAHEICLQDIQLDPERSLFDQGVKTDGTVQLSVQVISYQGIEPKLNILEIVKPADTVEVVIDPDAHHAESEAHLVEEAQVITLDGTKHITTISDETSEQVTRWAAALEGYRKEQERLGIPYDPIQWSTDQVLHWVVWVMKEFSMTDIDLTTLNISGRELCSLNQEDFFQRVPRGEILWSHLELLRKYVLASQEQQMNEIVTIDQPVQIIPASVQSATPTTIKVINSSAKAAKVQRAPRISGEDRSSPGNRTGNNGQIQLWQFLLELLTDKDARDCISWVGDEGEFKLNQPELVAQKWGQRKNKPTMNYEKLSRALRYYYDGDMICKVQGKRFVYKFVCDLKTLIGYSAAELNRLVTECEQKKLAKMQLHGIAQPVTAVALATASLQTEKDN
Summary of the method: as §1

[4] = target: T4, ERG (Homo sapiens, UniProt P11308 1-479); conditions: protein: recombinant; tags: N-terminal GST; dsDNA, one strand shown
T4 sequence: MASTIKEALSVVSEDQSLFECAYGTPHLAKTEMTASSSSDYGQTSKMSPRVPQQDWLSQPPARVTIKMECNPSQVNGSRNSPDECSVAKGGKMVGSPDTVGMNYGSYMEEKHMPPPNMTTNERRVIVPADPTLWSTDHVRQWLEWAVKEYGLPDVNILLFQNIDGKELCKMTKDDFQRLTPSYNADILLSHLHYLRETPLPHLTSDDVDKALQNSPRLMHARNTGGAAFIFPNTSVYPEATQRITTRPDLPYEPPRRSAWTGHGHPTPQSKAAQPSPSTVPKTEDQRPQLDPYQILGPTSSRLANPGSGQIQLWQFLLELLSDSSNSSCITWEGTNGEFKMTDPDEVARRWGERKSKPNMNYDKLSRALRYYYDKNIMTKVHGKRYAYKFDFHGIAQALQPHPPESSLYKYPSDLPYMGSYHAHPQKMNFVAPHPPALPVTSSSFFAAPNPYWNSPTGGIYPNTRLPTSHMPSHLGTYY
Summary of the method: as §1

[5] = target: ELF1 (Homo sapiens, UniProt P32519 1-619); conditions: protein: recombinant; tags: N-terminal GST; dsDNA, one strand shown
Sequence of ELF1 (P32519 whole entry): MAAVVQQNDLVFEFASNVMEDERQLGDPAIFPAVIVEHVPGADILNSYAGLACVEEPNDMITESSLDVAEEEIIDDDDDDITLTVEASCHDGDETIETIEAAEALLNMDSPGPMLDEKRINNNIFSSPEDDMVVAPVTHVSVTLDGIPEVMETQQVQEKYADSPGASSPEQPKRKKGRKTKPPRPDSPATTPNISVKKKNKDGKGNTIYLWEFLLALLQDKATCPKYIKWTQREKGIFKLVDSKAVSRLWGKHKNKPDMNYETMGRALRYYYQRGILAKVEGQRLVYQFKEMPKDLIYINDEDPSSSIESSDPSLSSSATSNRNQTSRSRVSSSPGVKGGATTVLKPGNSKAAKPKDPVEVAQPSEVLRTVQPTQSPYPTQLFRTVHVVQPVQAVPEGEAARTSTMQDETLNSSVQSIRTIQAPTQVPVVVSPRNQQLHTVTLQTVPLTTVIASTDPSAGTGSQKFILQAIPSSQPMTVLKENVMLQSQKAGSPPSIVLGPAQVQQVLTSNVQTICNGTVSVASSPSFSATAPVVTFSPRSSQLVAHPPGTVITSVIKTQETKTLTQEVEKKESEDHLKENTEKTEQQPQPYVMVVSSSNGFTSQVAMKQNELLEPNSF
Summary of the method: as §1

[6] = target: T5, EHF (Homo sapiens, UniProt Q9NZC4 1-300); conditions: protein: recombinant; tags: N-terminal GST; dsDNA, one strand shown
T5 sequence: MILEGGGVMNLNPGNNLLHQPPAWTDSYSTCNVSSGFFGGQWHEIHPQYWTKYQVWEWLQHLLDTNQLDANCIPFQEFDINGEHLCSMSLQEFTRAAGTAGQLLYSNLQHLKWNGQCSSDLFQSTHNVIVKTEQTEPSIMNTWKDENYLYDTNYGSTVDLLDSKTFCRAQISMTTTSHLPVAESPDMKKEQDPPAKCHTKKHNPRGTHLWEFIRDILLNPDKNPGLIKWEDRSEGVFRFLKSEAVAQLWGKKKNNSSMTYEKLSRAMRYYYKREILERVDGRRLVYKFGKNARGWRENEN
Summary of the method: as §1

[7] = target: SPI1 (Homo sapiens, UniProt P17947 1-270); conditions: protein: recombinant; tags: N-terminal GST; dsDNA, one strand shown
Summary of the method: as §1

[8] = target: SPIB (Homo sapiens, UniProt Q01892 1-262); conditions: protein: recombinant; tags: N-terminal GST; dsDNA, one strand shown
Sequence of SPIB (Q01892 whole entry): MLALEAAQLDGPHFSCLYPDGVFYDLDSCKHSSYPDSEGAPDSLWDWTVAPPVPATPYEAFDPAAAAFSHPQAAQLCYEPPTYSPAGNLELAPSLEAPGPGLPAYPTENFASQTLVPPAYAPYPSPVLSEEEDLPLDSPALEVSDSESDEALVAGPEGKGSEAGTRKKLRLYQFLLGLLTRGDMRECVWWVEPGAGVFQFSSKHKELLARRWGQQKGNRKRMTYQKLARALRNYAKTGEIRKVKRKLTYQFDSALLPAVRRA
Summary of the method: as §1

[9] = target: T6, ELK3 (Homo sapiens, UniProt P41970 1-407); conditions: protein: recombinant; tags: N-terminal GST; dsDNA, one strand shown
T6 sequence: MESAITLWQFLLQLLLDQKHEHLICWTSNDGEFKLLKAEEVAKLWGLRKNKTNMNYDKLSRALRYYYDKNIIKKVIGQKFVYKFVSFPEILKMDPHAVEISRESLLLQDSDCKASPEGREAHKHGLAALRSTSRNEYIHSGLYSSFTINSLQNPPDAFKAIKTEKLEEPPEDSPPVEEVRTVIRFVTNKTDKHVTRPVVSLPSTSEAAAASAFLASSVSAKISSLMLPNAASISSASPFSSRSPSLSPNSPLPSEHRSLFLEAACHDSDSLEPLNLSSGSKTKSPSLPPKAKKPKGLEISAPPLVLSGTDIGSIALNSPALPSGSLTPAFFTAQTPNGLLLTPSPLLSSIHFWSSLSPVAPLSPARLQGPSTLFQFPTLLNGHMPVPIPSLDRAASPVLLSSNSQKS
Summary of the method: as §1

[10] = target: T7, FEV (Homo sapiens, UniProt Q99581 1-238); conditions: protein: recombinant; tags: N-terminal GST; dsDNA, one strand shown
T7 sequence: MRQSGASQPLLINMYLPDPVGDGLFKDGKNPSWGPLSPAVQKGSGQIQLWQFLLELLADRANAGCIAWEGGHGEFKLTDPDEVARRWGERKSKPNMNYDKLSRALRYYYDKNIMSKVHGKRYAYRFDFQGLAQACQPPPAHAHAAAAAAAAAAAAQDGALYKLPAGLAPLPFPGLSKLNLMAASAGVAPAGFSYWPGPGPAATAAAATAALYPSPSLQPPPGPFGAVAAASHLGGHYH
Summary of the method: as §1

[11] = target: ETV5 (Homo sapiens, UniProt P41161 1-510); conditions: protein: recombinant; tags: N-terminal GST; dsDNA, one strand shown
Sequence of ETV5 (P41161 whole entry): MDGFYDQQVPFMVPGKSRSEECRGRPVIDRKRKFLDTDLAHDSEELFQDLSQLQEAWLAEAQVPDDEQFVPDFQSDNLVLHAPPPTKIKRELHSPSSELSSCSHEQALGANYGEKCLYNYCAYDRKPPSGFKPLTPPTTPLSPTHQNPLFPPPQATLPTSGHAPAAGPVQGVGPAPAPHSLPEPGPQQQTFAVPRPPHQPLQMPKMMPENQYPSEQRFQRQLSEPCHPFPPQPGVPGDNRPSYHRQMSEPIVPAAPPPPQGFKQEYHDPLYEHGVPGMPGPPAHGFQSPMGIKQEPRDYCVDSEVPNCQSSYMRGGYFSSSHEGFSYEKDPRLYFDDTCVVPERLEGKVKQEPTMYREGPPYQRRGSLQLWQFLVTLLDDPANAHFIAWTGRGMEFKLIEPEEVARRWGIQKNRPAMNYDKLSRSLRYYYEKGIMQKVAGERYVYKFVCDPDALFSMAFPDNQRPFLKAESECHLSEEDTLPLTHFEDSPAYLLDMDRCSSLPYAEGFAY
Summary of the method: as §1

[12] = target: HSF1 (Homo sapiens, UniProt Q00613 1-529); conditions: protein: recombinant; tags: N-terminal GST; chain copies: 3; dsDNA, one strand shown
Sequence of HSF1 (Q00613 whole entry): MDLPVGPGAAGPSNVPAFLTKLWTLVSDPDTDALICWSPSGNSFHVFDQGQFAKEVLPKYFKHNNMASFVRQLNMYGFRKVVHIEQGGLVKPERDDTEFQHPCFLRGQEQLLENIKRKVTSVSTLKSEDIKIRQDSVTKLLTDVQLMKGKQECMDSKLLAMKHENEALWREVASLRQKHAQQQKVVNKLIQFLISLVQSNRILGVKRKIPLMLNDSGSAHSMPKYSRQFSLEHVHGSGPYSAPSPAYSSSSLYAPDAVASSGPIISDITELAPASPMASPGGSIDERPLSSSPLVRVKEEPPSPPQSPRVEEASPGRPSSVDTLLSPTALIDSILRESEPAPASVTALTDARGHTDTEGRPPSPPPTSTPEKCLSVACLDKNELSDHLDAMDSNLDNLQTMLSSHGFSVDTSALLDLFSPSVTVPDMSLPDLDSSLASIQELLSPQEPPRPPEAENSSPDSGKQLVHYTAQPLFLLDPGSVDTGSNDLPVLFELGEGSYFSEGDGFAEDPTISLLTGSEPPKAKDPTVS
Summary of the method: as §1

[13] = target: T8, SPIC (Homo sapiens, UniProt Q8N5J4 1-248); conditions: protein: recombinant; tags: N-terminal GST; dsDNA, one strand shown
T8 sequence: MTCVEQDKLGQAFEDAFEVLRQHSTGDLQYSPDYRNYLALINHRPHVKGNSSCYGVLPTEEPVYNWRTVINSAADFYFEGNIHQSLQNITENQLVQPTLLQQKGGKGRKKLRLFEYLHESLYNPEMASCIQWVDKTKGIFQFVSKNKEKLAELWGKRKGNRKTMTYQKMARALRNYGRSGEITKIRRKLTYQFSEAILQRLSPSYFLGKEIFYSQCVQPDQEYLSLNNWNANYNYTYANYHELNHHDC
Summary of the method: as §1

[14] = target: ELF4 (Homo sapiens, UniProt Q99607 1-663); conditions: protein: recombinant; tags: N-terminal GST; dsDNA, one strand shown
Sequence of ELF4 (Q99607 whole entry): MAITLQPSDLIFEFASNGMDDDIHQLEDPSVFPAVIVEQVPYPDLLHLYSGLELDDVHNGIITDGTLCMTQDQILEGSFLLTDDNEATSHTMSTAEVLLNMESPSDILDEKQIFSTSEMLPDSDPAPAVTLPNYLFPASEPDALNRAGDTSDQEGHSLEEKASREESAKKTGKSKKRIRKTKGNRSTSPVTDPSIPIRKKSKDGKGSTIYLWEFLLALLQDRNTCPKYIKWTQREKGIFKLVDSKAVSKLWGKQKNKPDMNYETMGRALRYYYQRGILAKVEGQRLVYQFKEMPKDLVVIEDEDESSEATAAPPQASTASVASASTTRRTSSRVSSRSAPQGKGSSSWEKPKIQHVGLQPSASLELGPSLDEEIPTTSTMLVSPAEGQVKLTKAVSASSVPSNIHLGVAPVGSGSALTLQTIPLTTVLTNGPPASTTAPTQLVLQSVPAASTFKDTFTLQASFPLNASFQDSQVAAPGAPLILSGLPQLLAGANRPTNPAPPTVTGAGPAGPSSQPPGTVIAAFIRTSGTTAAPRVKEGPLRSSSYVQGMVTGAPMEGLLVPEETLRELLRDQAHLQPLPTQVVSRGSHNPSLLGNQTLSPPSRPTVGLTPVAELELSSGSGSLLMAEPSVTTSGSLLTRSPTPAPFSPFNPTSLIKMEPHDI
Summary of the method: as §1

[15] = target: T9, ELK4 (Homo sapiens, UniProt P28324-2 1-405); conditions: protein: recombinant; tags: N-terminal GST; dsDNA, one strand shown
T9 sequence: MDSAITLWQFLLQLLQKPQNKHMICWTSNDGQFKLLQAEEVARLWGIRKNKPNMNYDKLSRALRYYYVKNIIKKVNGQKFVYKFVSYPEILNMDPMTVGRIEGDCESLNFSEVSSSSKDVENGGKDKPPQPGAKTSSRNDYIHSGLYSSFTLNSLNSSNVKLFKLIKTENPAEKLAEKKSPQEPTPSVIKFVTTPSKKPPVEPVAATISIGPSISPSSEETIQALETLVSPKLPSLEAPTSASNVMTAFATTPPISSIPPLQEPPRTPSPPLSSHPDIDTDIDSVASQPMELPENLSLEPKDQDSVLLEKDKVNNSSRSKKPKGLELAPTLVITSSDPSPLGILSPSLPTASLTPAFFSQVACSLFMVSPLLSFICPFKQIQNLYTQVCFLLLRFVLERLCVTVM
Summary of the method: as §1

[16] = target: T10, ETV2 (Homo sapiens, UniProt O00321 1-342); conditions: protein: recombinant; tags: N-terminal GST; dsDNA, one strand shown
T10 sequence: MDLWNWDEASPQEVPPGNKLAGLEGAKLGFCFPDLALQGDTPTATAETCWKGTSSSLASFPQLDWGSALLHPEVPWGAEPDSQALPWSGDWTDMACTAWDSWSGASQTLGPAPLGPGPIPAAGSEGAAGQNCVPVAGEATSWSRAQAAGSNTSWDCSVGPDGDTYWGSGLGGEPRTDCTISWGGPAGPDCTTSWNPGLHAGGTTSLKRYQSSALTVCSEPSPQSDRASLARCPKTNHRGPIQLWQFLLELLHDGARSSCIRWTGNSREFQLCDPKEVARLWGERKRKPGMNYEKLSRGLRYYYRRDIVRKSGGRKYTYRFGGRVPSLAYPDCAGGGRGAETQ
Summary of the method: as §1

[17] = target: T11, ELF3 (Homo sapiens, UniProt P78545 1-371); conditions: protein: recombinant; tags: N-terminal GST; dsDNA, one strand shown
T11 sequence: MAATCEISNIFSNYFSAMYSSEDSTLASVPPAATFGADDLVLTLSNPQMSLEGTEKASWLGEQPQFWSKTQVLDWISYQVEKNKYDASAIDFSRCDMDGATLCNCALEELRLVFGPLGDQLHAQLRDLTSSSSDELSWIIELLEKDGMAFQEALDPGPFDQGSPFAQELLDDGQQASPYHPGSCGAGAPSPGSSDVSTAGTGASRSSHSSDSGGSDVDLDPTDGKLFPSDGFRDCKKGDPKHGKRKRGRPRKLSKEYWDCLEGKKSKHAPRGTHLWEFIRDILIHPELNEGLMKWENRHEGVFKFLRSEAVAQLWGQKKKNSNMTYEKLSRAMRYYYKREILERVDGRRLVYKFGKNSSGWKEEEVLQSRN
Summary of the method: as §1

[18] = target: CRX (Homo sapiens, UniProt O43186 1-299); conditions: protein: recombinant; tags: N-terminal GST; dsDNA, one strand shown
Sequence of CRX (O43186 whole entry): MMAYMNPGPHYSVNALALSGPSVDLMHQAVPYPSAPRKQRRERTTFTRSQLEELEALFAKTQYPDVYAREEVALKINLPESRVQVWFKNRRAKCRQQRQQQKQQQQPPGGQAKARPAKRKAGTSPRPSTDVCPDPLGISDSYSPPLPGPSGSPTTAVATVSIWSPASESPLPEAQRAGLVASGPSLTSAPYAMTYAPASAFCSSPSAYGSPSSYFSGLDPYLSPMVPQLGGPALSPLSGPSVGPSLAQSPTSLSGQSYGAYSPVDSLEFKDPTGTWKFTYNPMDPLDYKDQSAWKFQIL
Summary of the method: as §1

[19] = target: ETV1 (Homo sapiens, UniProt P50549 1-477); conditions: protein: recombinant; tags: N-terminal GST; dsDNA, one strand shown
Sequence of ETV1 (P50549 whole entry): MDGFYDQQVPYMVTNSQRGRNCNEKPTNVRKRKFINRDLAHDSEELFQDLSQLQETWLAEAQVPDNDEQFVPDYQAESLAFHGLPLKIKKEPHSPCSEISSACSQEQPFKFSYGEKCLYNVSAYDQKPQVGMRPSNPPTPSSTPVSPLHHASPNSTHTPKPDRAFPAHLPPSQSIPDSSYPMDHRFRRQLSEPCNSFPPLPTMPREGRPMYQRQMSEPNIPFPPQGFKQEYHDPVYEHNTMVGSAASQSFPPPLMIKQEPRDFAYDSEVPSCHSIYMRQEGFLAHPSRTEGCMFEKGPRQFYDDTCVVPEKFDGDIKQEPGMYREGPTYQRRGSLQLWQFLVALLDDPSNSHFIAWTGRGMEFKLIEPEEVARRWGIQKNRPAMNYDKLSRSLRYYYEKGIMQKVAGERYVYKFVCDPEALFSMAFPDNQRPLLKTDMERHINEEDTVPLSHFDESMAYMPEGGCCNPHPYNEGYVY
Summary of the method: as §1

Sequence: GCTTTC
- binding signal [1]: 1.27 fold enrichment (6-mer frequency, TF over GST control)
- binding signal [2]: 1.22 fold enrichment (6-mer frequency, TF over GST control)
- binding signal [3]: 1.3 fold enrichment (6-mer frequency, TF over GST control)
- binding signal [4]: 1.28 fold enrichment (6-mer frequency, TF over GST control)
- binding signal [5]: 1.32 fold enrichment (6-mer frequency, TF over GST control)
- binding signal [6]: 1.34 fold enrichment (6-mer frequency, TF over GST control)
- binding signal [7]: 1.28 fold enrichment (6-mer frequency, TF over GST control)
- binding signal [8]: 1.27 fold enrichment (6-mer frequency, TF over GST control)
- binding signal [9]: 1.38 fold enrichment (6-mer frequency, TF over GST control)
- binding signal [10]: 1.25 fold enrichment (6-mer frequency, TF over GST control)
- binding signal [11]: 1.24 fold enrichment (6-mer frequency, TF over GST control)
- binding signal [12]: 1.35 fold enrichment (6-mer frequency, TF over GST control)
- binding signal [13]: 1.06 fold enrichment (6-mer frequency, TF over GST control)
- binding signal [14]: 1.23 fold enrichment (6-mer frequency, TF over GST control)
- binding signal [15]: 1.26 fold enrichment (6-mer frequency, TF over GST control)
- binding signal [16]: 1.59 fold enrichment (6-mer frequency, TF over GST control)
- binding signal [17]: 1.47 fold enrichment (6-mer frequency, TF over GST control)
- binding signal [18]: 1.33 fold enrichment (6-mer frequency, TF over GST control)
- binding signal [19]: 1.35 fold enrichment (6-mer frequency, TF over GST control)
